NLRP3 yeast inh: inhibitors of NALP3 inflammasome in yeast; Yeast reconstituted NLRP3/ASC/caspase-1, beta-gal luminescence, 24 h; inhibition, % at 10 µM; hit rate 0.39% among 330,000;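 active = inhibition of 50% or more; inactive = inhibition below 50%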;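 also: plate controls were induced DMSO wells for no effect and uninduced yeast grown without galactose for full effect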
tim10-1 inh: inhibits growth of tim10-1 mutant yeast; S. cerevisiae tim10-1 ts strain growth, BacTiter-Glo, 24 h; inhibition, % at 20 µM; hit rate 2.2% among 330,000; AID 463190;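 active = inhibition of at least 40%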;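 also: mutant grown at 25 °C; 0% = DMSO wells with yeast and 100% = wells holding no yeast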
NALP1 inh: inhibitors of NALP1 inflammasome in yeast. S. cerevisiae NALP1/ASC/caspase-1 growth, X-gal OD620, 72 h. inhibition, % at 10 µM. hit rate 0.61% among 280,000. AID 2071; in the data active = inhibition mostly above about 24%, no sharp cut-off; inactive = mostly below about 32%
TIM10 inh: growth inhibitors of TIM10 yeast strain; AID 463195; S. cerevisiae TIM10 strain growth, BacTiter-Glo luminescence, 24 h; inhibition, % at 10 µM; hit rate 1.4% among 330,000;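 active = inhibition of 40% or more at the single tested concentration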;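 also: wild-type TIM10 isogenic control strain grown at permissive 25 °C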
tim23-1 inh: inhibits growth of tim23-1 mutant yeast; hit rate 1.3% among 330,000; S. cerevisiae tim23-1 growth, BacTiter-Glo luminescence, 24 h; inhibition, % at 20 µM;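 active = growth inhibition of the mutant yeast at or above 50%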;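 also: temperature-sensitive mutant grown at 25 °C; plate controls were DMSO-treated mutant yeast for no effect and medium wells lacking yeast for full effect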
tim10-1 conf: tim10-1 yeast growth inhibition, confirmed; shares compounds with tim10-1 inh; hit rate 56% among 7,400; inhibition, % at 20 µM; S. cerevisiae tim10-1 ts strain growth, BacTiter-Glo, 24 h;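 active = inhibition of yeast growth at or above a set limit in either of two repeat tests at 20 µM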;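 also: tim10-1 mutant grown at permissive 25 °C to find synthetic lethal compounds; 0% = DMSO yeast wells and 100% = medium wells without yeast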
* marks the source's active call; other numbers are inactive results; x = no result shown. Sampled rows, rich in hits. Any-hit rate of the full collection: about 4%.

SMILES	NLRP3 yeast inh	tim10-1 inh	NALP1 inh	TIM10 inh	tim23-1 inh	tim10-1 conf
CCC(C)(C(=O)NC1CCCCC1)N(C(=O)Cc1cccs1)c1ccccc1 (stereo not given)	-5	17	30	24	21	x
COc1ccc(C(=O)O/N=C(\N)c2ccccc2Cl)cc1OC	14	63*	25	29	31	52*
O=C(COc1ccc(S(=O)(=O)NC2CCCCC2)cc1)N1CCN(c2cccc(Cl)c2)CC1	3	46*	14	18	25	21
Cc1ccc(C(=O)c2ccccc2C(=O)Nc2ccccc2)cc1	14	20	x	10	35	x
Cc1ccsc1/C=N\NC(=O)CC(=O)NCc1ccccc1	20	-2	5	-6	0	x
COc1ccc2[nH]c3c(=O)n(N)c(C)nc3c2c1	8	19	10	4	21	x
NS(=O)(=O)c1ccc(CCNC(=O)c2ccc(S(=O)(=O)N3CCCCC3)cc2)cc1	5	15	-9	-3	6	x
Cc1cccc(-n2c(C)cc(C(=S)N3CCOCC3)c2C)c1C	12	44*	-10	15	34	24
CC(C)CCN(C(=O)Nc1ccccc1)C(C)c1cccs1 (stereo not given)	5	43*	49	23	34	31*
N/C(=N\OC(=O)/C=C/c1ccccc1)c1cccnc1	-6	28	12	10	16	x
CCOC(=O)c1oc2ccc(CNC3CCCCC3)c(Cl)c2c1C	27	41*	9	19	20	18
O=C1c2ccccc2S(=O)(=O)c2cc(N3CCC(C(=O)N4CCCCC4)CC3)ccc21	12	5	x	9	16	x
Cc1nn2c(-c3ccc(F)cc3)ccnc2c1Br	11	9	20	9	21	x
Cc1ccccc1NC(=O)/C(C#N)=C/c1ccsc1	5	11	41	27	32	x
CNc1ccccc1C(C)(C)c1cc(-c2cccc([N+](=O)[O-])c2)no1	26	43*	-7	37	27	33*
CC(C)c1ccc(NC2=CC(=O)CC(C)(C)C2)cc1	19	41*	18	17	38	15
CCCn1c2ccc(C)cc2c2n[nH]c(=S)nc21	19	46*	-11	17	48	-1
Cc1ccc(C2C(C#N)=C(N)Oc3n[nH]c(-c4cccs4)c32)s1 (stereo not given)	14	46*	4	37	43	31
COc1ccccc1Nc1nc(C)cc(C)n1	25	4	13	-4	2	x
C/C(=N\Nc1cc(C(F)(F)F)ccc1Cl)c1ccccc1O	-1	47*	9	33	25	38*
C=CCNC(=S)NNC(=O)c1cccn(Cc2ccc(Cl)cc2Cl)c1=O	2	47*	-19	-22	12	30
CCN(CC(=O)Nc1c(F)cccc1F)C(=O)c1ccc(OCc2c(C)noc2C)cc1	16	-11	x	-3	3	x
O=C(CNS(=O)(=O)c1ccc(Br)s1)NCCc1ccc(Cl)cc1	-2	-1	10	-7	6	x
CCn1c(=O)c2ccccc2n(Cc2ccccc2C)c1=O	-12	8	8	1	33	x
Cc1nn2c3ccccc3nc2c2ccccc12	-11	51*	4	18	31	42*
SMILES	NLRP3 yeast inh	tim10-1 inh	NALP1 inh	TIM10 inh	tim23-1 inh	tim10-1 conf
COc1cc(C(C[N+](=O)[O-])c2c(C)[nH]c3ccccc23)cc(OC)c1OC (stereo not given)	10	25	25	21	39	x
O=S(=O)(NCc1csc(-c2cccs2)n1)c1ccc(Cl)cc1	22	1	23	11	44	x
CNC(=S)N(Cc1cc2cc(OC)c(OC)cc2[nH]c1=O)C1CCCC1	12	19	-5	10	4	x
COc1ccc(N(CCN2C(=O)c3ccccc3C2=O)C(=O)c2cccc([N+](=O)[O-])c2)cc1	18	40	8	35	49	35*
COc1ccc(N=N/C(C(C)=O)=C(/C)O)cc1	22	8	3	1	-2	x
Cc1csc(Nc2nc(N)c(C(=O)Nc3cc(Cl)ccc3F)o2)n1	12	-13	11	-24	1	x
CCOC(=O)/C=C/C(=O)Nc1nccs1	18	43*	46*	32	34	40*
CCCCC(=O)Nc1nc2ccc(C(=O)OC)cc2s1	-8	46*	11	35	29	20
COc1ccc(CCN(C)C/C=C/c2ccccc2[N+](=O)[O-])cc1OC	10	-3	12	-10	8	x
CCN(CC(=O)Nc1ccc(OC)cc1)C(=O)CSCC(=O)Nc1cc(C)on1	3	-6	x	0	-10	x
Cc1ccc(C(=O)N2CCC3(CC2)Oc2ccc(F)cc2C(=O)C32CC(c3cccnc3)=NO2)s1 (stereo not given)	12	42*	22	-8	-2	25
COc1ccc(C(=O)NC(=S)Nc2ccc(CN3CCOCC3)cc2)cc1Cl	16	52*	-3	14	37	-30
C/C(=N\Nc1ccc(Cl)c(Cl)c1)c1ccc(-n2ccnc2)cc1	30	46*	29	35	12	19
FC(F)(F)c1cnc(Nc2ccc(N3CCOCC3)cc2)c(Cl)c1	4	44*	-8	15	19	21
CCOc1ccccc1Nc1nc(-c2sc(C)nc2C)cs1	-6	47*	1	31	28	24
N/C(=N\OC(=O)c1ccc(Cl)cc1)c1ccc(Cl)cc1	33	43*	-142	12	23	34*
Cc1sc(C(C2C(=O)CC(C)(C)CC2=O)C2C(=O)CC(C)(C)CC2=O)cc1[N+](=O)[O-]	38	44*	-1	37	47	41*
O=C(CN1C(=O)C2C3CCC(C3)C2C1=O)OCC(=O)c1ccccc1 (stereo not given)	1	-7	14	8	-6	x
COc1ccc(OC)c(C2=NS(=O)(=O)N(C)C(C(=O)Nc3ccc(F)cc3F)=C2)c1	9	42*	2	-4	26	19
Cc1c(C(C)NC(=O)c2cc(COc3cccc4cnccc34)on2)cnn1C (stereo not given)	-2	24	11	4	7	x
O=C(c1cc(C2CC2)nn1-c1ccccc1)N1CCN(c2ccccn2)CC1	18	42*	x	13	30	4
COc1ccc(C(OCC(O)CN2CCC(O)CC2)c2ccc(OC)cc2)cc1 (stereo not given)	19	-8	20	8	-2	x
CC(=O)N1N=C(c2cccc([N+](=O)[O-])c2)OC1c1cccc(Br)c1 (stereo not given)	-20	45*	2	22	47	29
C/C(=N\NC(=O)c1ccc(Br)cc1)c1cccc(NC(=O)c2cccnc2)c1	-1	12	6	6	9	x
